Bioassay records deposited in PubChem BioAssay by several laboratories.
WNV protease inh: WNV NS2B-NS3 proteinase inhibition; WNV NS2B-NS3 protease, fluorogenic substrate Ex360/Em465; active compounds read low; actives 0.18% (n = 65,000); z-score (concentration not given with the values); AID 577; P06935; in the data active means z-score below about -3
Target sequence (P06935 1371-1501 limits assumed): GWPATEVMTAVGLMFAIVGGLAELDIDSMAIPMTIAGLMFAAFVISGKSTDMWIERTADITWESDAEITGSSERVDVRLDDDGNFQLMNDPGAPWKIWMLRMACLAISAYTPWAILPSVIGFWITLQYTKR
Target sequence (P06935 1502-1679 limits assumed): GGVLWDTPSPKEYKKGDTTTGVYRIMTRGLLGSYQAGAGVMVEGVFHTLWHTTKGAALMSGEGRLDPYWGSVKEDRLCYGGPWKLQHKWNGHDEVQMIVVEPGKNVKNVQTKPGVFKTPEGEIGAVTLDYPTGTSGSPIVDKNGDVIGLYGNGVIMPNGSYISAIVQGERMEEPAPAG
mHtt clearance: mutant huntingtin protein clearance | HeLa Exon1htt(103Q)mCFP, aggregate imaging; zero = plate's median compound well | inhibition, % at 1.5 µM | actives 0.42% (n = 47,000);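 active means inhibition of aggregate fluorescence above about 70%, also judged a hit by eye on the cell image, limit read from the data, passing the limit was not always enough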;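 further: cells exposed to compound for three days before fixation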
MMP13 inh: blocks human MMP13 activity; MMP-13 fTHP FRET cleavage, Mca fluorescence; inhibition, % at 4 µM; actives 0.07% (n = 65,000); AID 570;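 active means inhibition above the mean of compound-free control plate wells plus 3 SD, cut at about 14% in these data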;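 further: 0% = DMSO wells and 100% = wells with reference MMP-13 inhibitor after basal subtraction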
Hsp90 block: displaces geldanamycin probe from tumor Hsp90 | P07900 | NCI-N417 lysate Hsp90, Cy3B-geldanamycin FP displacement | inhibition, % at 30 µM | actives 0.35% (n = 64,000);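 active means inhibition above 50%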;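 further: 0% = tracer plus lysate wells and 100% = tracer alone without lysate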
DUSP1 inh: inhibitors of human MKP-1 phosphatase. actives 0.15% (n = 65,000). inhibition, %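 (compounds tested at a single concentration somewhere between 10 and 100 µM)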. P28562. recombinant MKP-1, OMFP hydrolysis fluorescence;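 active means inhibition above about 50%, limit read from the data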;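 further: 0% = DMSO max control wells and 100% = wells with enzyme stopped by NaOH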
Cdc25B block: human M-phase inducer phosphatase 2 inhibition | recombinant Cdc25B, OMFP fluorescence Ex485/Em525 | inhibition, %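 (compounds tested at 10 µM final in the well)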 | actives 0.1% (n = 65,000) | AID 368; in the data active means inhibition above about 50%
An asterisk follows results filed as active; / = no result given. Only some compounds are listed: those with a hit (about 0.89% of all), similar ones and a draw of the others.

SMILES	WNV protease inh	mHtt clearance	MMP13 inh	Hsp90 block	DUSP1 inh	Cdc25B block
Cc1csc2ncc(C(=O)NCc3ccc4c(c3)OCO4)c(=O)n12	-0.49	/	15.9*	-3.9	3.8	-6.8
O=C(c1cccs1)N1CCN(C(=O)c2ccco2)c2ccccc2C1	-4.82*	/	-0.8	0.4	0.2	-8.4
Oc1ccc(/C=C/c2cc(O)cc(O)c2)cc1	0.13	/	-5.2	8.5	-7.3	-25.5
COc1cc(NCCCC(C)O)c2ncccc2c1 (stereo not given)	/	/	/	1.3	/	/
COc1cccc(C(=O)Oc2cc(N)n(S(=O)(=O)c3ccc(C)cc3)n2)c1OC	-0.9	11.6	-0.6	-5.0	12.2	3.1
Cc1nn(Cc2ccc(C(=O)Nc3ccc(Br)c4cccnc34)o2)c(C)c1Br	/	55.6	/	/	/	/
Cc1nn(-c2ccccc2)c(OC(=O)c2cccs2)c1S(=O)(=O)c1ccccc1	-1.19	2.8	3.9	3.0	-8.8	4.9
CN(C)C=Nc1nonc1-c1ncn[nH]1	-1.17	27.9	3.3	-1.4	-29.7	-3.4
S=C1NCCOCCOCCOCCOCCNC(=S)NCCOCCOCCOCCOCCN1	/	77.7*	/	/	/	/
CCC(C)C(=O)Nc1nc(C)c(-c2csc(Nc3cc(Cl)ccc3OC)n2)s1 (stereo not given)	/	71.9*	/	/	/	/
CC(=O)Oc1cc2oc(=O)cc(C)c2cc1OC(C)=O	1.88	/	-184.9	57.8*	17.0	5.7
O=C(CCn1cnc2ccccc2c1=O)Nc1ccc(S(=O)(=O)N2CCCC2)cc1	0.97	-33.0	1.2	-0.1	2.7	-12.6
NC(N)=NCCSSCCN=C(N)N	/	/	/	0.7	/	/
Cn1c(=O)c2cc(S(=O)(=O)NCCC(=O)NCCC3=CCCCC3)ccc2n(C)c1=O	0.3	/	-3.2	-2.5	57.2*	-4.4
COCCSc1ccccc1C(=O)Nc1cc(C)on1	0.3	74.8*	0.5	-1.6	-4.2	-7.1
CS(=O)(=O)N(CC(=O)N1CCCCCC1)c1ccccc1	0.22	/	-1.3	0.3	-4.0	4.5
CCOc1ccc(S(=O)(=O)NCCCN2CCOCC2)c2ccccc12	-0.85	/	-0.5	-0.9	5.9	4.4
CN1Cc2cc(C(=O)c3cc(Cl)cc(CSc4ncccn4)c3O)cnc2NC1=O	-0.96	/	2.9	-21.1	54.7*	5.3
CCOC(=O)C1=C(C)Nc2nc3ccccc3n2C1c1ccncc1 (stereo not given)	0.84	/	0.9	-4.1	-12.0	-5.8
Cc1c(NC(=O)c2ccccc2)c(=O)n(-c2ccccc2)n1C	/	77.7*	/	/	/	/
Nc1cc(OC(=O)c2cccs2)nn1S(=O)(=O)c1ccccc1	-8.13*	31.6	1.7	-2.8	5.3	-5.8
CC(=O)SC1CC2=CC(=O)CC[C@]2(C)C2CC[C@@]3(C)C(CC[C@@]34CCC(=O)O4)C12 (stereo not given in full)	/	/	/	-1.3	/	/
O=C(Cc1ccc(Cl)c(Cl)c1)OCCN1CCCC1	/	/	/	-1.3	/	/
COc1ccc2nc(NC(=O)CSc3nc4cccnc4n3C)sc2c1	-6.36*	/	-0.9	-1.7	11.5	-0.7
CCOC(=O)c1sc(NC(=O)CSc2nc(-c3ccco3)cc(C(F)(F)F)n2)c(C(=O)OC(C)C)c1C	/	-21.6	/	/	/	/
SMILES	WNV protease inh	mHtt clearance	MMP13 inh	Hsp90 block	DUSP1 inh	Cdc25B block
CCSc1nnc2c(n1)OC(c1ccc(C(=O)O)cc1)N(C(C)=O)c1ccccc1-2 (stereo not given)	0.48	/	-12.1	89.2*	8.3	-2.6
Brc1cccc(-c2nnc3n2CCCCC3)c1	-0.25	/	-0.9	-0.5	-5.7	6.3
S=C1NCCOCCOCCOCCN1	/	17.1	/	/	/	/
O=C(O)CN(CCN(CC(=O)O)CC(=O)O)CCN(CC(=O)O)CC(=O)O	/	/	/	-3.2	/	/
O=C1CCN2C=Nc3cccc4ccc1c2c34	-0.54	12.1	0.1	36.3	10.7	79.9*
CCOC(=O)CNC(=O)C(Cc1ccccc1)NS(=O)(=O)c1cccs1 (stereo not given)	-3.4*	/	-2.8	/	3.5	-6.4
Cc1cc(N)c2ccccc2[n+]1CCCCCCCCCCCCCC[n+]1c(C)cc(N)c2ccccc21	/	/	/	-3.2	/	/
COc1cc(NCCCCCN2C(=O)c3ccccc3C2=O)c2ncccc2c1	/	/	/	2.4	/	/
CNC(=O)c1nnc(Cc2ccc(F)cc2)o1	-3.15*	/	-3.8	-0.9	1.2	-2.9
O=C(/C=C/c1ccc(O)c(O)c1)OCCc1ccccc1	/	/	/	89.7*	/	/
N#C/C(=C\c1c[nH]c2ccccc12)C(=O)c1ccc(O)c(O)c1	/	/	/	71.5*	/	/
O=c1c(-c2ccc3c(c2)OCCO3)coc2c(CN3CCOCC3)c(O)ccc12	-0.88	14.3	-25.0	72.2*	-22.2	-2.6
O=S(=O)(c1ccc(Cl)cc1)n1nnc2ccccc21	/	2.9	/	/	/	/
Cc1ccc(CN2CCN(CC(=O)N3CCc4ccccc4C3)C2=O)cc1	-0.35	/	-0.3	-5.2	31.9	-1.8
O=C(Cc1ccccc1)N1CCN(C(=O)c2cccs2)CC1	-0.27	-40.4	1.3	1.1	-23.1	-8.4
CCc1ccc(CNc2ccc(N3CCN(C(C)=O)CC3)cc2)cc1	-1.3	-32.5	-16.3	57.4*	1.6	-8.7
N[C@@H](COP(=O)(O)O)C(=O)O	/	/	/	-0.1	/	/
CNC(=O)[C@H]1O[C@@H](n2cnc3c(NCc4ccc(N)cc4)ncnc32)C(O)[C@H]1O (stereo not given in full)	/	/	/	-0.2	/	/
N#C/C(=C\c1ccc(O)c(O)c1)C(=O)c1ccc(O)c(O)c1	/	/	/	87.1*	/	/
COC(=O)c1[nH]c2cc(OC)ccc2c1NC(=O)c1ccc2c(c1)OCO2	-5.57*	/	5.8	/	-4.2	-2.0
COc1ccc(-n2c(C)nc3cc(C(=O)N4CCOCC4)ccc32)cc1	-1.03	/	-0.3	-1.2	5.5	5.7
CCCn1c2c(c(O)c(C(=O)NC)c1=O)CCCC2	0.29	-19.6	-3.3	-1.5	-6.1	2.4
COc1ccc(C2=Nn3c(nnc3-c3ccc(OC)cc3)SC2)cc1	-9.62*	/	-8.1	1.9	9.3	2.6
CC(=O)Oc1cc(OC(C)=O)c2c(C)cc(=O)oc2c1	4.93	2.7	-416.7	3.1	11.3	-20.7
COCCN1Cc2cccc(C(=O)Nc3cccnc3)c2C1=O	0.2	-77.1	0.1	0.6	9.3	9.0
SMILES	WNV protease inh	mHtt clearance	MMP13 inh	Hsp90 block	DUSP1 inh	Cdc25B block
COc1cccc(N2CCN(C3CC(=O)N(c4cccc(Cl)c4)C3=O)CC2)c1 (stereo not given)	0.31	/	7.4	-0.7	-15.7	92.3*
CC(=O)Nc1cnc2ccccc2n1	0.3	20.2	-4.8	56.2*	-13.1	-16.7
C[C@@H](Oc1ccc(Oc2cnc3ccc(Cl)cc3n2)cc1)C(=O)O	/	/	/	2.6	/	/
O=C(O)c1cc(O)c2c(c1)C(=O)c1cccc(O)c1C2=O	-0.87	/	-0.8	138.8*	1.4	-5.0
Cc1cc2c(N)cccc2nn1	1.01	/	2.9	12.2	8.2	52.0*
Nc1nc(SCC(=O)NCc2ccccc2)n[nH]1	-2.23	-11.2	-3.5	-4.4	4.4	25.4
